Measurements published in PubChem BioAssay (Tox21).
Results filed as inconclusive are left out. Entries that show only a call come without a potency. Values without a mark were called inactive. The source made the active and inactive calls. The call rests on the fitted dose curve; in most records, active means well fitted cell-killing curve with a large enough effect in the repeat runs; inconclusive means weak or mixed curves, or effect the other way; inactive means flat fitted curve, though single readings scatter.

assay: Caspase-3/7 induction in HepG2 cells by small molecules, qHTS cell viability counter screen (AID 1346981); settings: CellTiter-Fluor fluorescence, 17 h; series mostly up to 92.4 µM; activity change, negative = cytotoxicity: at the top concentration; further: nearly all actives have a fitted effect of over 30% in size
Method in brief: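 Cell viability is measured as a cytotoxicity counter screen alongside the Caspase-Glo 3/7 readout in identical wells. Wild-type HepG2 cells are treated with test compounds for 16 hr at 37 C before CellTiter-Fluor addition and a 1-hr incubation.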

SMILES | Potency | activity change, negative = cytotoxicity
CC1=CC(=O)NS(=O)(=O)O1 | inactive | 
N[C@@H](Cc1cc(I)c(Oc2cc(I)c(O)c(I)c2)c(I)c1)C(=O)O | inactive | 
O=C(O)CCCCCCCCCCC(=O)O | inactive | 
O=S1(=O)CC=CC1 | inactive | 
Oc1cccc2ccccc12 | inactive | 
C[C@H]1C[C@H]2[C@@H]3CCC4=CC(=O)C=C[C@]4(C)[C@@]3(F)[C@@H](O)C[C@]2(C)[C@@]1(O)C(=O)CO |  | 9.09% [at 42.5 µM]
O=C1CCC(N2C(=O)c3ccccc3C2=O)C(=O)N1 (configuration not stated) | inactive | 
COc1ccc(NC(C)=O)cc1N | inactive | 
CCCSc1ccc2nc(NC(=O)OC)[nH]c2c1 | inactive | 
O=C(O)c1ccc2c(c1)C(=O)OC2=O | inactive | 
Cc1cc(C)c(C)cc1C |  | -8.58%
COc1ccc(Cl)cc1C(=O)NCCc1ccc(S(=O)(=O)NC(=O)NC2CCCCC2)cc1 | inactive | 
CN(C)CCC(c1ccccc1)c1ccccn1 (configuration not stated) | inactive | 
CN(C)CCOCCN(C)C | inactive | 
CCc1ccc(CCOc2ccc(CC3SC(=O)NC3=O)cc2)nc1 (configuration not stated) |  | 5.33% [at 42.5 µM]
c1c[nH]cn1 | inactive | 
CCCCCC/C(C=O)=C\c1ccccc1 | inactive | 
Nc1ccccc1[N+](=O)[O-] | inactive | 
Cc1occc(=O)c1O | inactive | 
Cc1cccc(O)c1 | inactive | 
CCCCN(CCCC)CCCC | inactive | 
O=C(OCCOCCOC(=O)c1ccccc1)c1ccccc1 | inactive | 
Fc1ccc(Br)cc1 | inactive | 
ON=C1CCCCC1 | inactive | 
COc1cc(Cc2cnc(N)nc2N)cc(OC)c1OC | inactive | 
CCCCC(CC)CO (configuration not stated) | inactive | 
CCCCOC(=O)COc1ccc(Cl)cc1Cl | inactive | 
